PubChem BioAssay (NCI)
This is part of a sample that, as a whole, favours compounds with a hit. Of some 83,000 tested, about 20% had one in any assay.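 Method: cells in 96-well plates; compound added at one concentration; 48 h incubation; percent growth measured; values under 10 scored active.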 A number with no mark means an inactive call. Active and inactive are the calls of the source.

system: COLO 205 colon; experiment: NCI-60 one-dose screen, 48 h (100 = growth as untreated, 0 = no growth, -100 = all killed); conditions: 10 µM unless noted

Compound	growth
COc1cc(/C=C/C(=O)c2ccc(N3CCN(C)CC3)cc2)ccc1F	64.9%
O=C(Nc1cccc(-c2nc(-c3ccc(NC(=O)c4cccnc4)cc3Cl)no2)c1)Nc1ccc(NC(=O)C2CC2)c(C(F)(F)F)c1	-55.3% (active)
CCNC(=O)Oc1ccc(/C(=C(/C)c2ccc(Cl)cc2)c2ccc(OCCN3CCCC3)cc2)cc1	88.8%
CS(=O)c1nccc(-c2c(-c3ccc(F)c(OCc4ccc(F)cc4)c3)nc3sccn23)n1 (stereo not drawn)	100%
CN1CCN(c2ccc(NC(=O)Nc3ccc4c(ccn4-c4cccc(C(N)=O)n4)c3)cc2C(F)(F)F)CC1	44.4%
O=c1oc2ccc(-c3ccc(F)cc3F)cc2c(=O)n1-c1ccc(F)c(F)c1	83.2%
N#Cc1c(NC(=O)c2ccc(F)c(Cl)c2)sc2c1CCC(=O)C2	-50.2% (active)
CC(C)SC1=NC(=C(C(=N1)NC2=ClC=CC=C2)C#N)C3=CC=CC=C3	71.4%
CCOC(=O)c1c(NCC(=O)Nc2cccc(Cl)c2)sc2c1CCCC2	101%
COc1ccc([C@H]2[C@H](O)C(=O)N2c2cc(OC)c(OC)c(OC)c2)cc1	-74.6% (active)
O=c1[nH]c2cc(Cl)ccc2n1C1CCN(c2ccc3nnc(Cl)n3n2)CC1	107%
O=C1[C@@H]2Cc3c([nH]c4ccccc34)[C@H](c3c(Cl)cccc3Cl)N2C(=O)CN1C1CCN(Cc2ccccc2)CC1	75%
CS(=O)(=O)c1ccc2c(c1)c1c(n2Cc2ccc(Cl)cc2)CCCC1	83.3%
O=C(CCCCCCN1CC(=O)N2[C@@H](c3ccc(Cl)c(F)c3)c3[nH]c4ccccc4c3C[C@H]2C1=O)NO	97.4%
O=C(c1ccc(O)cc1)[C@@H]1[C@@H]2CCCN2[C@@]2(C(=O)N(C(=O)c3ccc(F)cc3)c3ccccc32)[C@H]1c1ccc(F)cc1	105%
COc1cc(-c2nc(SCc3ccc(C)cc3)[nH]c(=O)c2C#N)ccc1OCc1ccccc1	119%
CN(C)C(=O)c1ccccc1-n1cnc2ccccc2c1=O	109%
CCN1C(=O)N(CC)C2SC(N/N=C/c3ccccc3)=NC21 (stereo not drawn)	-43.5% (active)
CCOC(=O)Nc1ccc(-c2nc(-c3cccc(O)c3)c(-c3ccnc(Br)c3)[nH]2)cc1	43.6%

Compound	growth
O=C1c2c(c3c4cc(Br)ccc4[nH]c3c3ccc4ccccc4c23)C(=O)N1CCN1CCCCC1	61.7%
CN(C)CCn1c2ccc(N)cc2c2nc3ccccc3nc21	9.4% (active)
COc1ccc(-c2cc(-c3cccc4ccccc34)n3c(n2)nc2ccccc23)cc1	74%
Nc1c(C(=O)c2ccccc2)sc2nc(-c3cnccn3)cc(-c3cccs3)c12	108%
CCOC(=O)c1c(Nc2ccccc2)nn2c(-c3ccc(OC)c(OC)c3)ccnc12	55.7%
O=C(COc1ccc(C2SCC(=O)N2c2ccccc2)cc1)c1ccccc1 (stereo not drawn)	111%
CCn1c2ccc(/C=N/OCCCN(C)C)cc2c2cc(/C=N/OCCCN(C)C)ccc21	-55.6% (active)
N/C(=N\OC(=O)CSc1nc2ccccc2s1)c1ccc2ccccc2c1	107%
COc1ccc(-c2nc3cc(Cl)c(Cl)cc3n2CC(=O)N=Nc2c(O)[nH]c3ccc(Br)cc23)cc1	-37.9% (active)
Oc1ccc(-c2nnc(SCc3ccc(O)c4ncccc34)o2)cc1	46.2%
CC1=CC(=O)CC(C)(C)[C@@]1(O)/C=C/C(C)=C\C(=O)O	-57.6% (active)
O=C(N/N=C\c1ccc(Cl)cc1)c1ccc2nc(-c3ccc(Br)cc3)[nH]c2c1	-33.4% (active)
CS(=O)(=O)c1nccc(-c2c(-c3ccc(F)c(OCc4ccccc4)c3)nc3sccn23)n1	106%
C=CCn1c(SCC(=O)Nc2ccc(OC)cc2)nnc1-c1ccc(Cl)cc1	107%
CN1C(=O)N(C)C2Nn3c(s/c(=C\c4ccccn4)c3=O)=NC21 (stereo not drawn)	110%
Oc1ccc(-c2nnc(SCc3ccc(O)c4ncccc34)n2-c2ccccc2)cc1	28.2%
Fc1ccccc1/C=C(/C1=NCCN1)n1cnc2ccccc21	123%
COc1cnc2c(c1)C(=O)c1c-2n(CCCn2ccnc2)c(=O)c2cc(OC)c(OC)cc12	-85.2% (active)
CC[C@@](C)(NC(=O)C(C)(C)NC(=O)[C@@H](NC(=O)[C@@H]1CCCN1C(=O)C(C)(C)NC(=O)[C@H](CC(C)C)NC(=O)CNC(=O)C(C)(C)NC(=O)[C@@H](NC(=O)C(C)(C)NC(=O)[C@H](CCC(N)=O)NC(=O)[C@H](C)NC(=O)C(C)(C)NC(=O)[C@H](C)NC(=O)C(C)(C)NC(=O)[C@H](C)NC(=O)C(C)(C)NC(C)=O)C(C)C)C(C)C)C(=O)N[C@@H](CCC(N)=O)C(=O)N[C@@H](CCC(N)=O)C(=O)N[C@H](CO)CC1CCCCC1	-7.42% [5 µM] (active)
